{"source": "PubChem BioAssay AID1259418", "about": "(Broad Institute, 2018)", "note": "Out of some 3,400 compounds screened, about 840 (25%) were called active. Another 11% or so got no clear call; they are omitted. Only a sample is shown. Entries with a potency or affinity are not part of this list. Unmarked numbers belong to inactive results.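 How the source made its calls: active means fitted half-maximal concentration of signal decrease at or below twice the sample's top tested concentration; inconclusive means flat curve between -70 and -30 percent, or poor fit; inactive means flat within 30 percent, signal rise, or potency above limit.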"}
{"assay": "T. gondii growth inhibition with IFN-gamma, dose response, cell-based, ME49Luc, HeLa, luciferase, 72 h (AID 1259418)", "details": "T. gondii ME49Luc in IFN-y HeLa, hits give low values, -100% = high-dose IFN-γ control wells; at 19.5 µM unless noted"}
{"smiles": "CCc1ccc(NC(=O)N2CCN(Cc3nc(-c4cccc(Cl)c4)oc3C)CC2)cc1", "max activity": "-13.8%"}
{"smiles": "Cc1oc(-c2cccc(Cl)c2)nc1CN1CCN(C(=O)Nc2ccccc2C(F)(F)F)CC1", "max activity": "-9.46% [at 2.6 µM]"}
{"smiles": "Cc1cc(C)cc(NC(=O)N2CCN(Cc3nc(-c4cccc(Cl)c4)oc3C)CC2)c1", "max activity": "11% [at 1.35 µM]"}
{"smiles": "COc1ccc(NC(=O)N2CCN(Cc3nc(-c4cccc(Cl)c4)oc3C)CC2)cc1OC", "max activity": "-22.8%"}
{"smiles": "Cc1cccc(NC(=O)N2CCN(Cc3nc(-c4cccc(Cl)c4)oc3C)CC2)c1C", "max activity": "13.9% [at 5 µM]"}
{"smiles": "Cc1oc(-c2cccc(Cl)c2)nc1CN1CCN(C(=O)Nc2ccccc2)CC1", "max activity": "-19.4%"}
{"smiles": "COc1ccc(-c2nc(Cn3c(=O)c4c(C)cc(C)nc4n(-c4ccccc4)c3=O)c(C)o2)c(OC)c1", "max activity": "5.72% [at 2.6 µM]"}
{"smiles": "CCc1ccccc1Nc1ncnc2c1cnn2-c1ccccc1", "max activity": "13.8% [at 10 µM]"}
{"smiles": "COc1ccc(Cl)cc1S(=O)(=O)Nc1ccc(-c2nc(-c3ccc(C)c(C)c3)co2)cc1", "max activity": "41.1% [at 10 µM]"}
{"smiles": "CN1c2ccc(Br)cc2[C@H]2[C@H](CCN2S(=O)(=O)c2ccccc2F)[C@H]1CO", "max activity": "25% [at 9 µM]"}
{"smiles": "CN1c2ccc(-c3ccc(C#N)cc3)cc2[C@H]2[C@H](CCN2S(=O)(=O)c2ccc(F)cc2)[C@H]1CO", "max activity": "42.2% [at 10 µM]"}
{"smiles": "COc1ccc(C#Cc2ccc3c(c2)[C@H]2[C@H](CCN2S(=O)(=O)c2ccccc2C)[C@H](CO)N3C)cc1", "max activity": "22.1% [at 10 µM]"}
{"smiles": "COc1ccc2c(c1)NC1(CCN(C(=O)c3ccccc3C)CC1)c1cccn1-2", "max activity": "9.16% [at 0.68 µM]"}
{"smiles": "CCc1cccc(NC(=O)COc2nc(C)nc3ccccc23)c1", "max activity": "15.1% [at 0.16 µM]"}
{"smiles": "CCOc1ccc(-c2nc3c(s2)CN(S(=O)(=O)c2ccc(CC)cc2)CC3)cc1", "max activity": "33%"}
{"smiles": "CCc1ccc(S(=O)(=O)N2CCC3(CCC(C(=O)N4CCCC4)O3)CC2)cc1", "note": "(stereo not given)", "max activity": "19.6%"}
{"smiles": "Cc1ccc(-c2coc(-c3ccc(NC(=O)c4ccc(Br)o4)cc3)n2)c(C)c1", "max activity": "29% [at 0.68 µM]"}
{"smiles": "COc1ccc(CCC(=O)N2CCC(C(=O)NCCc3csc(-c4ccccc4)n3)CC2)cc1", "max activity": "22% [at 10 µM]"}
{"smiles": "COc1ccc(-c2cnc3n2CCNC32CCN(C(=O)N3CCOCC3)CC2)cc1", "max activity": "31.8%"}
{"smiles": "Cc1oc(-c2cccc(Cl)c2)nc1Cn1nnc(-c2nc(-c3ccccc3)no2)c1C", "max activity": "25.3%"}
